According to PubChem BioAssay (NCI):
Values joined by “and” are separate entries in the source; they are usually repeats but may differ in a detail not shown here. Equal entries are not always repeated. Compounds without any hit were thinned out: in the full panel of roughly 83,000, 20% have a hit.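 In brief: 96-well plates, 48 h treatment, single concentration, percent growth endpoint.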 Active and inactive are the calls of the source.

System: M14 melanoma
Assay: NCI-60 one-dose screen, 48 h (100 = growth as untreated, 0 = no growth, -100 = all killed)
Conditions: 0.25 µM
Protocol: Growth inhibition of the M14 human tumor cell line is measured as a screen for anti-cancer activity. Cells are grown in 96 well plates and exposed to the test compound for 48 hours. Compounds are tested at a single concentration, which is 10^-5 M for most compounds. The reported endpoint is percent growth (GI% or GIPRCNT), where numbers from 0 - 100% represent growth inhibition, and numbers from -100% - 0 represent cell death. For example, a value of 40 represents 60% growth inhibition. A value of 0 means no net growth occurred over the course of the experiment. A value of -40 indicates 40% of cells at the beginning of the experiment died by the end of the experiment. A value of -100 means all cells are dead at the end of the experiment.
NCI-60 Human Tumor Cell Lines Screen was performed using the standard one-dose NCI protocol, which is described in more detail at https://dtp.cancer.gov/discovery_development/nci-60/default.htm.
Compounds with GIPRCNT values below 10 were considered active. Activity score was based on GIPRCNT using the following formula: […]
Score is 0 for GIPRCNT values of 100 or above, 50 for GIPRCNT values of 0, and 100 for GIPRCNT values of -100.

SMILES	growth
CCCCCCCCCCCCCCCc1ccc(Cl)c(O)c1Cl (tested in a mixture with another compound)	41% (inactive)

Same assay, conditions: 10 µM

SMILES	growth
CCCCCCCCCCCCCCCc1ccc(Cl)c(O)c1Cl (tested in a mixture with another compound)	92.2% (inactive)
CC1(C)OB(c2ccc(Cn3cc(F)c(=O)[nH]c3=O)cc2)OC1(C)C	103% (inactive)
Cc1[nH]c(-c2nc3ccccc3[nH]2)c(C)c1C(=O)NC(C)C1CCCCC1 (stereo not given)	83.1% (inactive)

Same assay, conditions: 10 µM unless noted

SMILES	growth
NC(=O)C1CC2C=CC1C2 (stereo not given)	106% (inactive) and 87.4% (inactive)
CC1CCCc2sc3nc(NNC(=O)c4cnccn4)n(-c4ccccc4)c(=O)c3c21 (stereo not given)	7.99% (active) and -2.42% (active)
CN1CCN(c2ccc3nc(-c4c(N)c5c(F)cccc5[nH]c4=O)[nH]c3c2)CC1	-25.3% (active) and 2.34% (active)
CNc1ccc2nc3ccc(=[N+](C)C)cc-3sc2c1	3.79% (active) and -23.3% (active)
N=C1N=C(N)CS1	108% (inactive)
Cc1cccc(/C=C\C(=O)c2ccc(Cl)cc2)c1	94.3% (inactive) and 91.1% (inactive)
COc1ccc(NC(=S)Nc2ccccn2)cc1	106% (inactive)
OCCN1CCN(CCCN2c3ccccc3Sc3ccc(Cl)cc32)CC1	-76.7% (active) and 50.1% (inactive)
COc1ccccc1/C=N\N=C(N/N=C/c1ccccc1OC)N/N=C/c1ccccc1OC	59.9% (inactive) and 26.6% (inactive)
CNC(=O)c1cccc(-c2ccc3c(N4CCOC[C@@H]4C)nc(N4CCOC[C@@H]4C)nc3n2)c1	-3.53% (active) and -5.57% (active)
O=[N+]([O-])c1ccccc1N(S(=O)(=O)c1ccccc1)S(=O)(=O)c1ccccc1	128% (inactive) and 98.6% (inactive)
CC(C)N=c1cc2n(-c3ccc(Cl)cc3)c3ccccc3nc-2cc1Nc1ccc(Cl)cc1	-8.29% (active) and -34.4% (active) and -56.7% (active)
CNC(=O)c1cc(Oc2ccc(NC(=O)Nc3ccc(Cl)c(C(F)(F)F)c3)cc2)ccn1	-4.68% (active) and 5.32% (active)
CC1(c2ccc3ccccc3c2)CCC(=O)O1 (stereo not given)	117% (inactive)
CC1=NN(c2ccccc2)C(=O)C1C(=O)c1ccccc1 (stereo not given)	104% (inactive)
c1ccc2cc(C[n+]3ccn(Cc4ccc5ccccc5n4)c3)ccc2c1	9.07% (active) and 35.4% (inactive)
S=C1SCN(Cc2ccccc2)CN1Cc1ccccc1	82.3% (inactive)

SMILES	growth
Nc1nc(SC/C=C/CCl)c2[nH]cnc2n1	107% (inactive) and 98.9% (inactive)
N#C/C(=C1C=C/C(=N/O)C(Br)=C/1)c1ccccc1	31.9% (inactive)
COc1ccc2c(=O)cc(-c3ccccc3)[nH]c2c1	4.76% (active) and 0.39% (active)
O=c1c2ccccc2nc2n1Cc1nc3ccccc3c(=O)n1C2	89.3% (inactive) and 94.1% (inactive)
Nc1nc2ncc(CNc3ccc(C(=O)N[C@@H](CCc4nn[nH]n4)C(=O)O)cc3)nc2c(=O)[nH]1	88% (inactive) and 98.6% (inactive)
O=Nc1ccc(O)cc1	97.8% (inactive) and 102% (inactive)
CCOc1ccc2cc(-c3nn(CC4CCNCC4)c4ncnc(N)c34)ccc2c1	91.5% (inactive) and -42.6% (active)
O=C(Nc1ccc(Cl)cc1)c1cc2ccccc2cc1O	55% (inactive) and 7.47% (active)
COc1cc(Nc2nc3ccccc3nc2NS(=O)(=O)c2ccc(NC(=O)c3ccc(C)c(OC)c3)cc2)cc(OC)c1	64.1% (inactive) and 8.75% (active)
Oc1ccc(/C=C/c2ccccc2)cc1	68% (inactive) and 73.4% (inactive)
Nc1cc2c(cc1N)-c1ccccc1C2	97.1% (inactive) and 109% (inactive)
Cn1c(SSc2ccc(-c3cccnc3)n2C)ccc1-c1cccnc1	101% (inactive) and 98.4% (inactive)
Cc1cc(=O)[nH]c(O)c1C#N	99.4% (inactive) and 101% (inactive)
O=C(c1ccc(Cl)cc1)C(NCCO)c1ccc(Cl)cc1 (stereo not given)	101% (inactive) and 104% (inactive)
O=C1CCN(Cc2ccccc2)C(=S)N1	103% (inactive) and 112% (inactive)
O=C=NC(c1ccccc1)(c1ccccc1)c1ccccc1	101% (inactive)
Oc1ccccc1C=NCC1CCC(CN=Cc2ccccc2O)CC1 (stereo not given)	98.8% (inactive)

Same assay, conditions: 50 µM

SMILES	growth
CC1(C)OB(c2ccc(Cn3cc(F)c(=O)[nH]c3=O)cc2)OC1(C)C	44.9% (inactive)

Same assay, conditions: 100 µM

SMILES	growth
Cc1[nH]c(-c2nc3ccccc3[nH]2)c(C)c1C(=O)NC(C)C1CCCCC1 (stereo not given)	-73.2% (active)
